# Data reported in the supplement of paper PMC8728848.
# This is one part of a sample in which the strongest signals are shown more often than they occur.
# B1: PX9937A-bvu-521-23-521 (Bacteroides vulgatus) (protein)
# chain: LDLAPEDYYGAGNFWKEASQPKAFMLGLHAQLRSYYDMFYTLGELRGGTQRVGTSSLNTSLNYADIRSQNISEDIPGISNWNGLYSPIMQVNHFIQEVENGCTFLDDATRSRYLGQAYGMRALYYFMLYRTFGGVPLITKVDILDGKPSADKFYVERATPEATMEFIKADINKSENYFGNNTSFDAYDWSRYATLMLKAEIYMWAAKVSITGFTATGATDLQTAKTALSGIIGHFELMDNFASIFSCDNKKNTEIIFAMPFIEGEASNDGGRFLYQDAVFLGQAYGRNGKVIEKDTLNLKGTGGVFRDEYTEDFWKTFKEGDSRRDATFMEYYMKNDNGTLSEFGCVMKKRIGTINSNDNRIYISDIPVYRYADALLMMAEIENGLNNPCASYINEVRKRAYGDTFEENKYTEGSYAENELAILQERDKEFVSEGKRWFDVLRMHDASGRSLVFSANANYPGTNPILGTEEAYKMLWPVNIGTLNVNPLLTQTPGYGKK
# Columns and labels:
# Assay in all cases: glycan array binding signal (z-score within array); higher = stronger binding
# Conditions in all cases: glycan notation: IUPAC condensed, linker removed
# GalNAc(b1-4)GlcNAc = target: GalNAc(b1-4)GlcNAc
# Summary of the method: (§1)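 Columns mapping to the same glycan were averaged after glycan names were converted to IUPAC-condensed notation. The data come from 3228 arrays in the Consortium for Functional Glycomics database, limited to those with an available protein sequence. Binding is reported as a within-array Z-score averaged across arrays of one protein sequence and across linkers.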
# [1] = target: GlcNAc(b1-2)Man(a1-3)[GlcNAc(b1-4)][GlcNAc(b1-2)Man(a1-6)]Man(b1-4)GlcNAc(b1-4)[Fuc(a1-6)]GlcNAc
# Summary of the method: as §1
# GlcNAc(b1-3)Fuc = target: GlcNAc(b1-3)Fuc
# Summary of the method: as §1
# [2] = target: GlcNAc(b1-3)Gal(b1-4)GlcNAc(b1-2)Man(a1-3)[GlcNAc(b1-3)Gal(b1-4)GlcNAc(b1-2)Man(a1-6)]Man(b1-4)GlcNAc(b1-4)GlcNAc
# Summary of the method: as §1
# [3] = target: GlcNAc(b1-3)Gal(b1-4)GlcNAc(b1-3)Gal(b1-4)GlcNAc(b1-3)Gal(b1-4)GlcNAc(b1-2)[GlcNAc(b1-3)Gal(b1-4)GlcNAc(b1-3)Gal(b1-4)GlcNAc(b1-3)Gal(b1-4)GlcNAc(b1-6)]Man(a1-6)[GlcNAc(b1-3)Gal(b1-4)GlcNAc(b1-3)Gal(b1-4)GlcNAc(b1-3)Gal(b1-4)GlcNAc(b1-2)Man(a1-3)]Man(b1-4)GlcNAc(b1-4)[Fuc(a1-6)]GlcNAc
# Summary of the method: as §1
# [4] = target: GlcNAc(b1-3)Gal(b1-4)GlcNAc(b1-3)Gal(b1-4)GlcNAc(b1-3)Gal(b1-4)GlcNAc(b1-3)Gal(b1-4)GlcNAc(b1-2)Man(a1-3)[GlcNAc(b1-3)Gal(b1-4)GlcNAc(b1-3)Gal(b1-4)GlcNAc(b1-3)Gal(b1-4)GlcNAc(b1-3)Gal(b1-4)GlcNAc(b1-2)Man(a1-6)]Man(b1-4)GlcNAc(b1-4)[Fuc(a1-6)]GlcNAc
# Summary of the method: as §1
# [5] = target: GlcNAc(b1-3)Gal(b1-4)GlcNAc(b1-6)[GlcNAc(b1-3)]Gal(b1-4)GlcNAc
# Summary of the method: as §1
# Kdn(a2-3)Gal(b1-3)GalNAc = target: Kdn(a2-3)Gal(b1-3)GalNAc
# Summary of the method: as §1
# Kdn(a2-3)Gal(b1-4)Glc = target: Kdn(a2-3)Gal(b1-4)Glc
# Summary of the method: as §1
# [6] = target: Man(a1-2)Man(a1-3)[Man(a1-2)Man(a1-6)]Man(a1-6)[Man(a1-2)Man(a1-2)Man(a1-3)]Man(b1-4)GlcNAc(b1-4)GlcNAc
# Summary of the method: as §1
# Man(a1-6)Man = target: Man(a1-6)Man
# Summary of the method: as §1
# [7] = target: Neu5Ac(a2-3)Gal(b1-3)GalNAc(b1-4)[Neu5Ac(a2-8)Neu5Ac(a2-3)]Gal(b1-4)Glc
# Summary of the method: as §1
# Neu5Ac(a2-3)Gal(b1-4)Glc = target: Neu5Ac(a2-3)Gal(b1-4)Glc
# Summary of the method: as §1
# [8] = target: Neu5Ac(a2-3)Gal(b1-4)GlcNAc(b1-2)Man(a1-3)[GlcNAc(b1-4)][Neu5Ac(a2-3)Gal(b1-4)GlcNAc(b1-2)Man(a1-6)]Man(b1-4)GlcNAc(b1-4)GlcNAc
# Summary of the method: as §1
# [9] = target: Neu5Ac(a2-3)Gal(b1-4)GlcNAc(b1-2)[Neu5Ac(a2-3)Gal(b1-4)GlcNAc(b1-6)]Man(a1-6)[Neu5Ac(a2-3)Gal(b1-4)GlcNAc(b1-2)Man(a1-3)][GlcNAc(b1-4)]Man(b1-4)GlcNAc(b1-4)GlcNAc
# Summary of the method: as §1
# [10] = target: Neu5Ac(a2-3)Gal(b1-4)[Fuc(a1-3)]GlcNAc(b1-6)[Gal(b1-3)]GalNAc
# Summary of the method: as §1
# [11] = target: Neu5Ac(a2-6)Gal(b1-4)GlcNAc(b1-2)Man(a1-6)Man(b1-4)GlcNAc(b1-4)GlcNAc
# Summary of the method: as §1
# [12] = target: Neu5Ac(a2-6)Gal(b1-4)GlcNAc(b1-2)Man(a1-6)[GlcNAc(b1-2)Man(a1-3)]Man(b1-4)GlcNAc(b1-4)GlcNAc
# Summary of the method: as §1
# [13] = target: Neu5Ac(a2-6)Gal(b1-4)GlcNAc(b1-3)Gal(b1-4)GlcNAc(b1-3)Gal(b1-4)GlcNAc(b1-2)Man(a1-3)[Neu5Ac(a2-6)Gal(b1-4)GlcNAc(b1-3)Gal(b1-4)GlcNAc(b1-3)Gal(b1-4)GlcNAc(b1-2)Man(a1-6)]GalNAc
# Summary of the method: as §1
# [14] = target: Neu5Ac(a2-6)Gal(b1-4)GlcNAc(b1-3)GalNAc
# Summary of the method: as §1
# [15] = target: Neu5Ac(a2-6)GalNAc(b1-4)GlcNAc6S
# Summary of the method: as §1
# [16] = target: Neu5Ac(a2-8)Neu5Gc(a2-3)Gal(b1-4)GlcNAc
# Summary of the method: as §1
# [17] = target: Neu5Ac9Ac(a2-3)Gal(b1-4)GlcNAc
# Summary of the method: as §1
# [18] = target: Neu5Ac9Ac(a2-6)Gal(b1-4)GlcNAc
# Summary of the method: as §1
# Neu5Gc(a2-6)GalNAc = target: Neu5Gc(a2-6)GalNAc
# Summary of the method: as §1
# [19] = target: Neu5Gc(a2-8)Neu5Gc(a2-3)Gal(b1-4)GlcNAc(b1-3)Gal(b1-4)GlcNAc
# Summary of the method: as §1
binder,measurement,setting,value
B1,glycan array binding signal (z-score),GalNAc(b1-4)GlcNAc,2.94
same,glycan array binding signal (z-score),[1],-0.211
same,glycan array binding signal (z-score),GlcNAc(b1-3)Fuc,2.63
same,glycan array binding signal (z-score),[2],2.54
same,glycan array binding signal (z-score),[3],-0.128
same,glycan array binding signal (z-score),[4],-0.708
same,glycan array binding signal (z-score),[5],-0.214
same,glycan array binding signal (z-score),Kdn(a2-3)Gal(b1-3)GalNAc,2.84
same,glycan array binding signal (z-score),Kdn(a2-3)Gal(b1-4)Glc,-0.287
same,glycan array binding signal (z-score),[6],-0.427
same,glycan array binding signal (z-score),Man(a1-6)Man,4.8
same,glycan array binding signal (z-score),[7],0.038
same,glycan array binding signal (z-score),Neu5Ac(a2-3)Gal(b1-4)Glc,0.96
same,glycan array binding signal (z-score),[8],-0.062
same,glycan array binding signal (z-score),[9],-0.581
same,glycan array binding signal (z-score),[10],-0.51
same,glycan array binding signal (z-score),[11],-0.252
same,glycan array binding signal (z-score),[12],-0.416
same,glycan array binding signal (z-score),[13],0.232
same,glycan array binding signal (z-score),[14],-0.431
same,glycan array binding signal (z-score),[15],0.342
same,glycan array binding signal (z-score),[16],10.6
same,glycan array binding signal (z-score),[17],0.442
same,glycan array binding signal (z-score),[18],0.304
same,glycan array binding signal (z-score),Neu5Gc(a2-6)GalNAc,-0.419
same,glycan array binding signal (z-score),[19],-0.58
